# Assay results as given in PubChem BioAssay (NCATS).
# Records with an inconclusive call do not appear. The source made the active and inactive calls. Unless noted, the call rests on the fitted dose curve; in most records, active means well fitted curve in the direction sought with a large enough effect; inconclusive means small, poorly fitted or top-dose-only effect, or another doubt; inactive means no such curve, though single readings can be large; an effect the other way counts as inactive or inconclusive.
# Legend:
# [1] = target: DNA dC->dU-editing enzyme APOBEC-3G (Homo sapiens) (UniProt Q9HC16); experiment: qHTS for inhibitors of Vif-A3G interactions: Validation (AID 588379); settings: Vif-A3G protein interaction assay; series mostly up to 46.1 µM
# Method in brief: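 HeLa cells stably expressing Vif and A3G-eYFP, 700 cells/well, incubated overnight at 37 deg C, then exposed to compound overnight at 37 deg C. Inhibition of Vif-mediated degradation read as increased yellow fluorescence (Ex 488/Em 500-530) by laser-scanning cytometry.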
# [2] = qHTS Assay for Identification of Small Molecule Agonists for Hypoxia Response Element Signaling Pathway (AID 914; active means well fitted activation curve with a large enough effect in the signal ratio, with a control signal flat, not every such curve was filed as active; the % refers to the signal ratio; further: potency means the concentration at half of the fitted maximal effect); settings: ME-180 (cervical carcinoma) HRE-bla reporter, beta-lactamase ratio, CoCl2, 17 h; activation: stronger effect = higher value
# Method in brief: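 HRE-bla ME-180 cells, overnight plating in Opti-MEM with 0.5% dialyzed FBS; cpd titration + EC50 CoCl2, 17 h, 37 degrees Celsius; CCF4 2.5 h RT; 460/530 nm ratio; AC50.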
# [3] = target: Luciferin 4-monooxygenase (Photinus pyralis) (UniProt P08659); experiment: Biochemical firefly luciferase enzyme assay for NPC (AID 624030);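 further: purified P. pyralis luciferase at 10 nM with luciferin and ATP substrate; nearly all actives have a fitted effect of over 70% in size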; settings: purified P. pyralis luciferase, luminescence, 5 min; series mostly up to 58.6 µM
# Method in brief: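 Direct inhibition of firefly luciferase enzyme (10 nM final, 50 mM Tris Acetate) assessed by luminescence within 5 minutes. Percent activity scaled between DMSO and PTC124 positive control, with concentration-effect curves classified by fit quality and response.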
# [4] = S16 Schwann cell viability assay (CellTiter-Glo assay) (AID 624031); settings: S16 rat Schwann cells viability, 24 h; series mostly up to 57.5 µM;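 further: cellular ATP luminescence as a viability measure; nearly all actives have a fitted effect of over 70% in size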
# Method in brief: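 Untransfected S16 rat Schwann cells; compound 24 h, 37 °C/5% CO2; CellTiter-Glo ATP luminescence. % activity vs no-cell wells and DMSO controls (0%); concentration-effect curves classed by r2, response magnitude, activity.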
# [5] = S16 Schwann cell PMP22 intronic element beta-lactamase assay (AID 624044; calls by dose curve; further: nearly all actives have a fitted effect of over 15% in size); settings: S16 rat Schwann cells, PMP22 element beta-lactamase FRET, 24 h; series mostly up to 38.3 µM
# Method in brief: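 Rat S16 Schwann cells with beta-Lac driven by a PMP22 intronic element, compound-treated 24 h at 37 °C. LiveBLAzer FRET B/G read: 460 nm normalized to potassium clavulanate vs DMSO; 535 nm FRET as viability; concentration-effect curves classified.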
# CP201 = experiment: qHTS profiling for inhibitors of Plasmodium falciparum proliferation (AID 504749); further: nearly all actives have a fitted effect of over 60% in size; further: potency means the concentration at half of the fitted maximal effect; settings: P. falciparum in erythrocytes, SYBR Green DNA, 72 h; series mostly up to 28.7 µM
# Method in brief: (§1)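 Infected RBCs, 0.3% parasitemia/2.5% Hct final; cpd 72 h, 37 C, 5% CO2; lysis buffer with saponin/triton/SYBR Green I, o/n RT dark; FI 485/535; norm. to artemisinin (0.29 uM) and DMSO.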
# CP203 = experiment: as above; settings: P. falciparum in erythrocytes, SYBR Green DNA, 72 h; series mostly up to 28.7 µM
# Method in brief: as §1
# CP211 = experiment: as above; settings: P. falciparum in erythrocytes, SYBR Green DNA, 72 h; series mostly up to 28.7 µM
# Method in brief: as §1
# CP262 = experiment: as above; settings: P. falciparum in erythrocytes, SYBR Green DNA, 72 h; series mostly up to 28.7 µM
# Method in brief: as §1
# CP268 = experiment: as above; settings: P. falciparum in erythrocytes, SYBR Green DNA, 72 h; series mostly up to 28.7 µM
# Method in brief: as §1
# CP269 = experiment: as above; settings: P. falciparum in erythrocytes, SYBR Green DNA, 72 h; series mostly up to 28.7 µM
# Method in brief: as §1
# CP297 = experiment: as above; settings: P. falciparum in erythrocytes, SYBR Green DNA, 72 h; series mostly up to 28.7 µM
# Method in brief: as §1
# CP325 = experiment: as above; settings: P. falciparum in erythrocytes, SYBR Green DNA, 72 h; series mostly up to 28.7 µM
# Method in brief: as §1
# DIV14 = experiment: as above; settings: P. falciparum in erythrocytes, SYBR Green DNA, 72 h; series mostly up to 28.7 µM
# Method in brief: as §1
# DIV17 = experiment: as above; settings: P. falciparum in erythrocytes, SYBR Green DNA, 72 h; series mostly up to 28.7 µM
# Method in brief: as §1
# DIV30 = experiment: as above; settings: P. falciparum in erythrocytes, SYBR Green DNA, 72 h; series mostly up to 28.7 µM
# Method in brief: as §1
# W2 = experiment: as above; settings: P. falciparum in erythrocytes, SYBR Green DNA, 72 h; series mostly up to 28.7 µM
# Method in brief: as §1
# [6] = S16 Schwann cell PMP22 intronic element firefly luciferase assay (AID 624032); settings: S16 rat Schwann cells, PMP22 element FLuc, 24 h; series mostly up to 57.5 µM; further: nearly all actives have a fitted effect of over 30% in size; further: potency means the concentration at half of the fitted maximal effect
# Method in brief: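 Luciferase reporter of PMP22 intronic-element expression in stably transfected S16 rat Schwann cells, read by ONE-Glo luminescence after 24 h compound exposure at 37 C. Activity scaled between DMSO (0%) and positive-control PTC124; concentration-effect curves quality-classified.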
# CP315 = experiment: qHTS profiling for inhibitors of Plasmodium falciparum proliferation (AID 504749); further: nearly all actives have a fitted effect of over 60% in size; further: potency means the concentration at half of the fitted maximal effect; settings: P. falciparum in erythrocytes, SYBR Green DNA, 72 h; series mostly up to 28.7 µM
# Method in brief: as §1
# CP329 = experiment: as above; settings: P. falciparum in erythrocytes, SYBR Green DNA, 72 h; series mostly up to 28.7 µM
# Method in brief: as §1
# Luciferin 4-monooxygenase (Photinus pyralis), sequence (P08659 whole entry, looked up): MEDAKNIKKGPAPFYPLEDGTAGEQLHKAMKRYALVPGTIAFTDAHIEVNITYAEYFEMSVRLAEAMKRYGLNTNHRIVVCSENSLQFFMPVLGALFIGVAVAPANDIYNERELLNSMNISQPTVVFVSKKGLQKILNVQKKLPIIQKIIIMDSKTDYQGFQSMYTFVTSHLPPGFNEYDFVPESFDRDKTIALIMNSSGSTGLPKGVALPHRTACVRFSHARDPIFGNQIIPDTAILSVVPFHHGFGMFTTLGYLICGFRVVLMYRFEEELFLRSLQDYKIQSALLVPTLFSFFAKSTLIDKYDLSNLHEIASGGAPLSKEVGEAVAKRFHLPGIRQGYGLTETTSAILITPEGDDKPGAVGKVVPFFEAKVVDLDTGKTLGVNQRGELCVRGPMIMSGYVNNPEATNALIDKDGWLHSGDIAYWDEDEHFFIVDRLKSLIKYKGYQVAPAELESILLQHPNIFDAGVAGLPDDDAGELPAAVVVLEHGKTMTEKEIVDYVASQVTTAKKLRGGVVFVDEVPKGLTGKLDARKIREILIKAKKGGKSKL
# DNA dC->dU-editing enzyme APOBEC-3G (Homo sapiens), sequence (Q9HC16 whole entry, looked up): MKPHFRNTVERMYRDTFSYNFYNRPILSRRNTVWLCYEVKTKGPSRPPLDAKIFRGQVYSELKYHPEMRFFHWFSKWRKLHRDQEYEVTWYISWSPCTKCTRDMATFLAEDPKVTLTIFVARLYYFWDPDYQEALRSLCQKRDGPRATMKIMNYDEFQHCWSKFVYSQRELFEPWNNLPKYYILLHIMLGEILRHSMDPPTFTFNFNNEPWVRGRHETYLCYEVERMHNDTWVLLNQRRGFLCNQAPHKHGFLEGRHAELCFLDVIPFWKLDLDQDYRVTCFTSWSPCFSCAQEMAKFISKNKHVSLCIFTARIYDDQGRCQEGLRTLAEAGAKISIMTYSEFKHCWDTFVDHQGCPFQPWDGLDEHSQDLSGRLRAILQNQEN
smiles,measurement,setting,value
C[C@]12CCC(=O)C=C1CC[C@@H]1C2[C@@H](O)C[C@@]2(C)[C@H]1CC[C@]2(O)C(=O)CO (stereo partly drawn),outcome,[1],inactive
COc1ccccc1-c1cncnc1NCCN1CCOCC1,Potency,[2],2.51 µM (active)
CC(C)C[C@H]1C(=O)N2CCCC2[C@]2(O)O[C@](NC(=O)[C@@H]3C=C4c5cccc6[nH]c(Br)c(c56)C[C@H]4N(C)C3)(C(C)C)C(=O)N12 (stereo partly drawn),Potency,[3],inactive
same,outcome,[4],inactive
same,outcome,[5],inactive
same,Potency,CP201,13.5 µM (active)
same,Potency,CP203,9.53 µM (active)
same,Potency,CP211,15.1 µM (active)
same,Potency,CP262,8.49 µM (active)
same,Potency,CP268,12 µM (active)
same,Potency,CP269,10.7 µM (active)
same,Potency,CP297,10.7 µM (active)
same,Potency,CP325,9.53 µM (active)
same,Potency,DIV14,3.38 µM (active)
same,Potency,DIV17,3.79 µM (active)
same,Potency,DIV30,5.36 µM (active)
same,Potency,W2,1.69 µM (active)
CO[C@H]1/C=C/O[C@@]2(C)Oc3c(C)c(O)c4c(O)c(c(/C=N\N5CCN(C6CCCC6)CC5)c(O)c4c3C2=O)NC(=O)/C(C)=C\C=C\[C@H](C)[C@H](O)[C@@H](C)[C@@H](O)[C@@H](C)[C@H](OC(C)=O)[C@@H]1C,outcome,[4],inactive
same,Potency,[6],10.2 µM (active)
same,outcome,[5],inactive
same,Potency,CP201,5.36 µM (active)
same,Potency,CP203,3.79 µM (active)
same,Potency,CP211,4.26 µM (active)
same,Potency,CP268,3.79 µM (active)
same,Potency,CP269,3.38 µM (active)
same,Potency,CP297,1.69 µM (active)
same,Potency,CP315,4.78 µM (active)
same,Potency,CP325,4.78 µM (active)
same,Potency,CP329,4.78 µM (active)
same,Potency,DIV14,0.675 µM (active)
same,Potency,DIV17,0.601 µM (active)
same,Potency,DIV30,0.849 µM (active)
COCCn1c(=O)c(-c2ccccc2)nc2cnc(N3CCNCC3)nc21,Potency,[2],3.16 µM (active)
CC(C)(C)[C@]1(O)CCN2CC3c4ccccc4CCc4cccc(c43)[C@@H]2C1 (stereo partly drawn),Potency,[3],inactive
same,Potency,[6],36.1 µM (active)
same,Potency,CP315,inactive
same,Potency,CP329,inactive
same,Potency,DIV14,10.7 µM (active)
same,Potency,DIV17,15.1 µM (active)
same,Potency,W2,5.36 µM (active)
CN1C[C@H](C(=O)N[C@]2(C)O[C@@]3(O)C4CCCN4C(=O)[C@H](Cc4ccccc4)N3C2=O)C[C@@H]2c3cccc4[nH]cc(c34)C[C@H]21 (stereo partly drawn),outcome,[1],inactive
COc1ccc(CCNC[C@@H](O)c2ccc(O)cc2)cc1OC,Potency,[3],inactive
same,outcome,[4],inactive
same,Potency,[6],inactive
same,outcome,[5],inactive
same,Potency,CP201,inactive
same,Potency,CP211,inactive
same,Potency,CP262,inactive
same,Potency,CP268,inactive
same,Potency,CP269,inactive
same,Potency,CP315,inactive
same,Potency,CP325,inactive
same,Potency,CP329,inactive
